Test systems include DU-145 prostate; K-562 leukemia; MALME-3M melanoma; MDA-MB-231 breast; RXF 393 renal; SF-268 CNS; SF-295 CNS; SF-539 CNS; UACC-257 melanoma; M14 melanoma.
Common to all, as to experiment: NCI-60 one-dose screen, 48 h (100 = growth as untreated, 0 = no growth, -100 = all killed)
What all share (conditions): 10 µM unless noted

About 83,000 compounds went through this panel and 20% of them were active in at least one assay; those are over-represented in the sample as a whole.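 In brief: 96-well plates, 48 h treatment, single concentration, percent growth endpoint.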 Unmarked numbers belong to inactive results. Calls of active or inactive are those of the source. The calls were made as follows: active = growth percent below 10; inactive = the rest.

For the compound `CCOC(=O)C(CCC#N)(CCC#N)C(=O)OCC`, the growth in the assay on DU-145 prostate was 110%; in the assay with K-562 leukemia it was 115%; in the assay with MALME-3M melanoma, 113%; with MDA-MB-231 breast it was 105%; with RXF 393 renal, 104%; in the assay with SF-268 CNS, 99.2%. For the same compound, the growth in the assay with SF-295 CNS was 96.4%; in the assay with SF-539 CNS it was 103%; in the assay with UACC-257 melanoma it was 103%; with M14 melanoma it was 89.2%.

Regarding `COc1cc(C(=O)O)c(O)c(C(C)(C)C)c1`, the growth was 106% in the assay with DU-145 prostate; 101% in the assay with K-562 leukemia; 102% with MALME-3M melanoma; 103% in the assay with MDA-MB-231 breast; 117% in the assay on RXF 393 renal; 105% with SF-268 CNS. The growth is 102% with SF-295 CNS, 102% with SF-539 CNS, 97.9% in the assay with UACC-257 melanoma and 105% in the assay on M14 melanoma.

For `Cc1cc(C(=O)c2ccccc2)cc(C)c1O`, the growth with DU-145 prostate was 113%; with K-562 leukemia, 94.7%; with MALME-3M melanoma it was 94.1%; with MDA-MB-231 breast, 124%; in the assay on RXF 393 renal it was 116%; in the assay with SF-268 CNS it was 102%. For the same compound, the growth in the assay on SF-295 CNS is 107%; with SF-539 CNS it was 90.4%; with UACC-257 melanoma it was 115%; with M14 melanoma, 103%.

Regarding `CCCCc1ccc2nc(NC(=O)OC)[nH]c2c1`, the growth with DU-145 prostate is -2.08% (active); in the assay on K-562 leukemia, -20.4% (active); with MALME-3M melanoma, 48.1%; in the assay on MDA-MB-231 breast it was 13%; in the assay with RXF 393 renal, 20.9%; with SF-268 CNS, 28.8%. Besides, the growth with SF-295 CNS is -5.83% (active); in the assay on SF-539 CNS, -51.1% (active); in the assay on UACC-257 melanoma, 69%; in the assay with M14 melanoma, 8.08% (active).

With `CCCCCC#CC(=O)O`, the growth in the assay with DU-145 prostate is 132%; in the assay on K-562 leukemia it was 103%; with MALME-3M melanoma, 99.9%; with MDA-MB-231 breast, 110%; in the assay on RXF 393 renal it was 125%; in the assay on SF-268 CNS, 110%. The growth in the assay with SF-295 CNS is 103%; in the assay with SF-539 CNS, 103%; with UACC-257 melanoma it was 104%; in the assay with M14 melanoma it was 120%.

Regarding `CN(C)c1ccc(O)c2c1CC1CC3C(N(C)C)C(=O)C(C(N)=O)=C(O)C3(O)C(=O)C1=C2O` (stereo not given), the growth is 49% in the assay with DU-145 prostate; 45.2% in the assay on K-562 leukemia; 46.8% with MALME-3M melanoma; 66.3% in the assay on MDA-MB-231 breast; 46.3% with RXF 393 renal; 46.1% in the assay with SF-268 CNS. In addition, the growth was 11.8% in the assay with SF-295 CNS, 41.6% in the assay with SF-539 CNS, 48.4% with UACC-257 melanoma and 42.1% in the assay on M14 melanoma.

As for `O=Cc1c(O)c2ccccc2[nH]c1=O`, the growth with DU-145 prostate is 158%; with K-562 leukemia, 111%; in the assay on MALME-3M melanoma, 139%; in the assay with MDA-MB-231 breast it was 99.6%; in the assay on RXF 393 renal it was 114%; in the assay on SF-268 CNS, 110%. Besides, the growth in the assay on SF-295 CNS was 109%; in the assay on SF-539 CNS, 97.9%; in the assay with UACC-257 melanoma, 84.8%; with M14 melanoma it was 94.4%.

With `O=C1CSc2ccccc2N1`, the growth in the assay on DU-145 prostate is 116%; with K-562 leukemia, 122%; in the assay on MALME-3M melanoma it was 108%; in the assay on MDA-MB-231 breast it was 115%; in the assay with RXF 393 renal, 120%; in the assay with SF-268 CNS, 104%. Also, the growth is 110% in the assay on SF-295 CNS, 129% in the assay on SF-539 CNS, 101% with UACC-257 melanoma and 113% with M14 melanoma.

`CCOc1ccc(C(=O)NCC(C)C)cc1`: the growth is 110% with DU-145 prostate; 102% in the assay on K-562 leukemia; 101% in the assay on MALME-3M melanoma; 93.2% in the assay with MDA-MB-231 breast; 108% in the assay with RXF 393 renal; 102% with SF-268 CNS. Moreover, the growth in the assay on SF-295 CNS was 99.5%; in the assay with SF-539 CNS, 94.4%; in the assay on UACC-257 melanoma, 110%; with M14 melanoma it was 97%.

Take `Cc1ccc(N2C(=O)c3cccc4c(N)c(S(=O)(=O)O)cc(c34)C2=O)cc1`: the growth in the assay with DU-145 prostate is 120%; in the assay with K-562 leukemia, 103%; in the assay on MALME-3M melanoma it was 135%; with MDA-MB-231 breast it was 106%; in the assay on RXF 393 renal it was 111%; in the assay with SF-268 CNS, 108%. For the same compound, the growth with SF-295 CNS was 129%; in the assay on SF-539 CNS it was 107%; with UACC-257 melanoma, 114%; in the assay with M14 melanoma, 111%.

On to `O=[N+]([O-])c1ccc(-c2nc(N(CCO)CCO)c3ccccc3n2)o1`, for which the growth in the assay with DU-145 prostate is -22.8% (active); in the assay with K-562 leukemia, 4.2% (active); in the assay with MALME-3M melanoma, -74.5% (active); in the assay with MDA-MB-231 breast it was -6.61% (active); in the assay with RXF 393 renal, -87.1% (active); in the assay on SF-268 CNS, -16.2% (active). The growth in the assay on SF-295 CNS is -32.1% (active); in the assay on SF-539 CNS, -48.9% (active); in the assay on UACC-257 melanoma, -36.3% (active); with M14 melanoma, -90% (active).

As to `N#Cc1ccc(OC(=O)Nc2c(Cl)cc(Cl)cc2Cl)cc1`, the growth in the assay on DU-145 prostate was 111%; in the assay on K-562 leukemia, 101%; in the assay with MALME-3M melanoma it was 95%; in the assay with MDA-MB-231 breast, 101%; with RXF 393 renal, 125%; with SF-268 CNS it was 112%. Moreover, the growth in the assay with SF-295 CNS was 108%; in the assay with SF-539 CNS it was 91.7%; in the assay with UACC-257 melanoma it was 97.7%; in the assay on M14 melanoma, 112%.

Turning to `CCOC(=O)c1c[nH][nH]c1=O`, the growth in the assay with DU-145 prostate was 117%; in the assay on K-562 leukemia it was 116%; in the assay on MALME-3M melanoma, 129%; in the assay with MDA-MB-231 breast, 108%; in the assay with RXF 393 renal it was 110%; in the assay on SF-268 CNS it was 110%. Also, the growth is 112% in the assay with SF-295 CNS, 94.9% in the assay on SF-539 CNS, 59.1% with UACC-257 melanoma and 96.5% in the assay with M14 melanoma.

On to `CCOc1ccc(C(=O)O)cc1`, for which the growth in the assay with DU-145 prostate is 112%; in the assay with K-562 leukemia, 115%; in the assay with MALME-3M melanoma, 118%; with MDA-MB-231 breast, 112%; with RXF 393 renal it was 105%; with SF-268 CNS, 110%. Besides, the growth with SF-295 CNS is 94.6%; with SF-539 CNS, 106%; with UACC-257 melanoma it was 104%; with M14 melanoma, 97.5%.

Take `O=C(O)Cc1cccc2ccccc12`: the growth was 115% in the assay with DU-145 prostate; 96.4% in the assay with K-562 leukemia; 116% in the assay on MALME-3M melanoma; 123% in the assay with MDA-MB-231 breast; 117% in the assay with RXF 393 renal; 109% in the assay on SF-268 CNS. Moreover, the growth is 110% in the assay on SF-295 CNS, 108% with SF-539 CNS, 90.4% in the assay with UACC-257 melanoma and 103% in the assay with M14 melanoma.

The values above are taken from PubChem BioAssay (NCI).
